In PubChem BioAssay (Tox21):
Inconclusive results are not listed. Activity calls are given as the source filed them. Unless noted, the call rests on the fitted dose curve; in most records, active means well fitted curve in the direction sought with a large enough effect in the repeat runs; inconclusive means weak or mixed curves; inactive means no such curve, though single readings can be large; an effect the other way counts as inactive or inconclusive.

Assays:
[1] = qHTS assay to identify small molecule antagonists of the estrogen related receptor (ERR) signaling pathway from Tox21 library - cell viability counter screen (AID 1224834); further: nearly all actives have a fitted effect of over 30% in size
Procedure, shortened: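 ERR reporter cells were plated 6 h before compound addition, then exposed to test compounds in DMSO for 17.5 h at 37 C. Viability was read as CellTiter-Fluor fluorescence after a 30-minute incubation at 37 C.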

[2] = biological target: Luciferin 4-monooxygenase (Photinus pyralis) (UniProt P08659); assay: qHTS assay to identify small molecule inhibitors of firefly luciferase (AID 1224835); further: nearly all actives have a fitted effect of over 25% in size
Chain of Luciferin 4-monooxygenase (Photinus pyralis) (P08659 whole entry, looked up): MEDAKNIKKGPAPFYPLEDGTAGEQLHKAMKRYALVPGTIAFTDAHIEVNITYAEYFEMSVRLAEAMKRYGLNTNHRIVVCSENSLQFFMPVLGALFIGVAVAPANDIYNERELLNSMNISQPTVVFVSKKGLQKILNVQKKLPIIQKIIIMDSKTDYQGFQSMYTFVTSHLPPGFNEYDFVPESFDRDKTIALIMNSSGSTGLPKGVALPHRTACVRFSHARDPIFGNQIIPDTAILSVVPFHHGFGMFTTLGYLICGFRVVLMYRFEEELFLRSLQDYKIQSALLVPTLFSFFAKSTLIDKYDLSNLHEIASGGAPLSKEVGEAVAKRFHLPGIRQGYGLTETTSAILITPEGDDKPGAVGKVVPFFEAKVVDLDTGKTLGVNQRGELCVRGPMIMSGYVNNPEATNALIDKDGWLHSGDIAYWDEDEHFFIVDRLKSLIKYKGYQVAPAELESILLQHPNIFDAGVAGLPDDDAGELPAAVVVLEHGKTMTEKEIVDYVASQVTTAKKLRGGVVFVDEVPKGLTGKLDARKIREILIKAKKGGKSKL
Procedure, shortened: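 Quantitative HTS format; KM concentrations of both substrates. Purified P. pyralis FLuc activity quantified from luminescence images.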

[3] = qHTS assay to identify small molecule agonists of the constitutive androstane receptor (CAR) signaling pathway - cell viability counter screen (AID 1224836); further: nearly all actives have a fitted effect of over 45% in size
Procedure, shortened: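 Counter screen multiplexed with the CAR reporter readout: HepG2 cells co-transfected with hCAR and the CYP2B6-2.2kb construct receive a 15-concentration compound series and 0.75 uM PK11195 (final), then CellTiter-Fluor fluorescence is read after 23 h.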

[4] = qHTS assay to identify small molecule antagonists of the constitutive androstane receptor (CAR) signaling pathway - cell viability counter screen (AID 1224837); further: nearly all actives have a fitted effect of over 45% in size
Procedure, shortened: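 HepG2 cells stably expressing hCAR and a CYP2B6-2.2kb reporter were plated and pre-incubated 4 hr at 37 C/5% CO2, then given compounds at 15 concentrations plus 50 nM CITCO (final). After 23 hr, viability was read by CellTiter-Fluor fluorescence.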

[5] = biological target: Nuclear receptor subfamily 1 group I member 3 (Homo sapiens) (UniProt Q14994); assay: qHTS assay to identify small molecule antagonists of the constitutive androstane receptor (CAR) signaling pathway (AID 1224838); further: nearly all actives have a fitted effect of over 40% in size
Chain of Nuclear receptor subfamily 1 group I member 3 (Homo sapiens) (Q14994 whole entry, looked up): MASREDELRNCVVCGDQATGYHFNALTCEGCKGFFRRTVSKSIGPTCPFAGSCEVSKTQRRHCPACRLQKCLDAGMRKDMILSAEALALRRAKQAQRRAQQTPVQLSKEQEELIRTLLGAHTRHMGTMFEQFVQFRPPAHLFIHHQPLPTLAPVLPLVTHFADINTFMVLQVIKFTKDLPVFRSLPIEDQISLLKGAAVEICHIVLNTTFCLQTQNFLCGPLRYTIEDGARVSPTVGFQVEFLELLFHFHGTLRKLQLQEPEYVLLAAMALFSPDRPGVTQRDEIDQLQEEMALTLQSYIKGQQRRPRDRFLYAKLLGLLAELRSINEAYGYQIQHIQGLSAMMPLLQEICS
Procedure, shortened: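 HepG2 cells stably co-transfected with hCAR and a CYP2B6-2.2kb luciferase reporter were seeded 4 h before compound addition at 15 concentrations. Cells were stimulated with 50 nM CITCO (final) for 24 h at 37 C; luciferase luminescence was then read.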

[6] = qHTS assay to identify small molecule antagonists of the estrogen related receptor signaling pathway with the pleiotropic PPARgamma coactivator (PGC) from Tox21 10K library - cell viability counter screen (AID 1224840; active means well fitted cell-killing curve with a large enough effect in the repeat runs, not every such curve was filed as active; further: nearly all actives have a fitted effect of over 40% in size)
Procedure, shortened: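 PGC/ERR cells were seeded at 2,000 cells/well and left 6 hours at 37 C/5% CO2 before pin-tool addition of compounds in DMSO. After 17.5 hours at 37 C, CellTiter-Fluor was added and fluorescence read 30 minutes later.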

[7] = qHTS assay to identify small molecule antagonists of the estrogen related receptor signaling pathway with the pleiotropic PPARgamma coactivator (PGC) from Tox21 10K library (AID 1224841; call rule not given here; further: actives are mostly falling curves and most rising ones were filed inactive; nearly all actives have a fitted effect of over 50% in size)
Procedure, shortened: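 PGC/ERR reporter cells were seeded at 2,000 cells/well and held 6 hours at 37 C/5% CO2 before pin-tool addition of compounds in DMSO. After 18 hours at 37 C, One-Glo was added and luminescence read after 30 minutes at room temperature.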

[8] = qHTS assay to identify small molecule agonists of the estrogen related receptor signaling pathway with the pleiotropic PPARgamma coactivator (PGC) from Tox21 10K library (AID 1224842); further: nearly all actives have a fitted effect of over 15% in size
Procedure, shortened: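 PGC/ERR reporter cells (NTP line) were seeded 2,000 per well, rested 6 h at 37 C/5% CO2, then pin-dosed with compounds in DMSO for 18 h at 37 C; luciferase read by One-Glo luminescence after 30 min at room temperature.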

[9] = qHTS assay to identify small molecule agonists of the hypoxia (HIF-1) signaling pathway - cell viability counter screen (AID 1224844; calls by dose curve; further: nearly all actives have a fitted effect of over 50% in size)
Procedure, shortened: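 HRE-bla ME-180 cells in medium with 0.5% dialyzed FBS were preincubated 5 hrs at 37C, exposed to compounds for 17 hrs, then viability was read as CellTiter-Glo luminescence after 30 min at room temperature, in the reporter wells.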

[10] = qHTS assay to identify small molecule agonists of H2AX (AID 1224845; active means well fitted activation curve with a large enough effect in the signal ratio in the repeat runs, not every such curve was filed as active; the % refers to the signal ratio)
Procedure, shortened: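 Wild-type CHO-K1 cells plated overnight, then exposed 3 hr at 37C to compounds at 15 concentrations (0.76% DMSO). Lysed, then HTRF anti-pH2AX(S139)-cryptate/anti-H2AX-d2 detection after 24 hr at room temperature; emissions 665 and 620 nm.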

[11] = qHTS assay to identify small molecule agonists of the hypoxia (HIF-1) signaling pathway (AID 1224846; active means well fitted activation curve with a large enough effect in the signal ratio in the repeat runs, not every such curve was filed as active; the % refers to the signal ratio)
Procedure, shortened: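 HRE-bla ME-180 cells (beta-lactamase reporter under hypoxia response element) were plated at 2,000 cells/well in medium with 0.5% dialyzed FBS, rested 5 hrs, then given compounds in DMSO for 17 hrs at 37C, 5% CO2. Reporter induction was read with CCF4-AM FRET substrate.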

[12] = qHTS assay to identify small molecule agonists of H2AX - cell viability counter screen (AID 1224847; calls by dose curve; further: top concentration of the series differs between compounds; nearly all actives have a fitted effect of over 30% in size)
Procedure, shortened: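 We seed wild-type CHO-K1 cells overnight, treat them for 3 hr at 37C with compounds in 15-concentration series, and quantify remaining viability by CellTiter-Glo luminescence.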

[13] = qHTS assay to identify small molecule antagonists of the estrogen related receptor (ERR) signaling pathway from Tox21 library (AID 1224848); further: nearly all actives have a fitted effect of over 50% in size
Procedure, shortened: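 Screening used an ERR reporter line supplied by NTP, exposed for 18 h at 37 C to library compounds delivered in DMSO. Signal was luciferase luminescence developed with ONE-Glo at room temperature for 30 min.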

[14] = qHTS RealTime-Glo MT Cell Viability Assay in HepG2 cells - 24 hour (AID 1224867); further: nearly all actives have a fitted effect of over 50% in size
Procedure, shortened: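 Luminescence read-out: viable HepG2 cells reduce a prosubstrate to a NanoLuc substrate, giving a signal proportional to live cell number. Reads taken at 0, 8, 16, 24, 32 and 40 h of compound exposure at 37 C.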

[15] = qHTS RealTime-Glo MT Cell Viability Assay in HEK293 cells - 32 hour (AID 1224868)
Procedure, shortened: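 Nonlytic real-time viability readout: viable cells convert prosubstrate to NanoLuc substrate, giving luminescence proportional to live cell number. HEK293, 600 cells/well, compound added after 5 h, continuous culture at 37 C.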

[16] = A CellTox Green Cytotoxicity Assay to monitor cytotoxicity in HEK293 cells - 0 hour (AID 1224869); further: nearly all actives have a fitted effect of over 50% in size
Procedure, shortened: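 HEK293 cells premixed with CellTox Green dye were seeded at 600 cells/well and left 5 h at 37 C/5% CO2 before pin transfer of 23 nL compound in DMSO. Fluorescence from dye bound to dead-cell DNA was read during 40 h treatment.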

[17] = qHTS RealTime-Glo MT Cell Viability Assay in HepG2 cells - 40 hour (AID 1224870); further: nearly all actives have a fitted effect of over 50% in size
Procedure, shortened: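 HepG2 cells mixed with RealTime-Glo MT reagents (NanoLuc plus cell-permeant prosubstrate) were seeded at 600 cells/well, incubated 5 h at 37 C/5% CO2, then pinned with compounds in DMSO; nonlytic luminescence tracked viability during 40 h treatment.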

[18] = biological target: Thyrotropin receptor (Homo sapiens) (UniProt P16473); assay: qHTS assay to identify small molecule agonists of the thyroid stimulating hormone receptor (TSHR) signaling pathway (AID 1224843; calls by dose curve; further: nearly all actives have a fitted effect of over 45% in size)
Chain of Thyrotropin receptor (Homo sapiens) (P16473 whole entry, looked up): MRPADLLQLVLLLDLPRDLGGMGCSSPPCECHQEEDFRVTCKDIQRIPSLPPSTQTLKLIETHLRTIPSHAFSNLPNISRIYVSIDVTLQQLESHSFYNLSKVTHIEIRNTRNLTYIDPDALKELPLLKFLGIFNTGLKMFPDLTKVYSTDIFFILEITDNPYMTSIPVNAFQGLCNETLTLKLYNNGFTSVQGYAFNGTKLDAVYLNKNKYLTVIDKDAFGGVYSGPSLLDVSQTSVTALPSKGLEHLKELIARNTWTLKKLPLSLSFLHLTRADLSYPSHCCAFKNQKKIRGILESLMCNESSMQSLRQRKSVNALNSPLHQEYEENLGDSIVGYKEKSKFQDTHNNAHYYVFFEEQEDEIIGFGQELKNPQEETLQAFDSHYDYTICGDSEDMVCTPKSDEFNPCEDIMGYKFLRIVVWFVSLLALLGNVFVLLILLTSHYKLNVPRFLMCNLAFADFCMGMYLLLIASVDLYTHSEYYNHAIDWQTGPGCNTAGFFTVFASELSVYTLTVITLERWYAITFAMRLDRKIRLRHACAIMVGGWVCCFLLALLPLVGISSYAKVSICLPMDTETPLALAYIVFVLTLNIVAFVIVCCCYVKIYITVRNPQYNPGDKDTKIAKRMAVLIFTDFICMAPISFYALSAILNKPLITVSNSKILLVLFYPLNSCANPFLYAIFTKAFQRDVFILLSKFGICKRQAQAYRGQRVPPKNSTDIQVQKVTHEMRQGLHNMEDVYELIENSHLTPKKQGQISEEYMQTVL
Procedure, shortened: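 Cell line HEK293 with TSHR; density 800/well. Exposure 30 min RT. Readout HTRF cAMP (cAMP-d2/anti-cAMP-cryptate), 1 h RT before reading.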

[19] = biological target: Nuclear receptor subfamily 1 group I member 3 (Homo sapiens) (UniProt Q14994); assay: qHTS assay to identify small molecule agonists of the constitutive androstane receptor (CAR) signaling pathway (AID 1224839); further: nearly all actives have a fitted effect of over 15% in size
Procedure, shortened: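 A 15-concentration quantitative screen uses HepG2 cells co-transfected stably with human CAR and CYP2B6-2.2kb reporter. Treatment lasts 24 h with 0.75 uM PK11195 final present; ONE-Glo luminescence is the signal.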

[20] = qHTS assay to identify small molecule agonists of the estrogen related receptor (ERR) signaling pathway from Tox21 library (AID 1224849; calls by dose curve; further: nearly all actives have a fitted effect of over 15% in size); conditions: ERR reporter cell line, ONE-Glo luciferase, 18 h; at 92.4 µM (top of the series) unless noted
Procedure, shortened: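 ERR reporter cell line (NTP) seeded, rested 6 h at 37 C/5% CO2, then pinned with Tox21 compounds in DMSO. After 18 h at 37 C, ONE-Glo luciferase luminescence was read following 30 min at room temperature.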
On the % scale 0 is the no-effect control and ±100 the full control effect.

NS(=O)(=O)c1cc(C(=O)NN2C[C@H]3[C@H]4CCC(C4)[C@H]3C2)ccc1Cl
inactive: Potency [1] | Potency [2] | Potency [3] | Potency [4] | Potency [5] | Potency [6] | Potency [7] | outcome [8] | Potency [9] | outcome [10] | outcome [11] | Potency [12] | Potency [13] | Potency [14] | Potency [15] | Potency [16] | Potency [17]

CO[C@]12C[C@@H](COC(=O)c3cncc(Br)c3)CN(C)[C@@H]1Cc1cn(C)c3cccc2c13
inactive: Potency [1] | Potency [2] | Potency [3] | Potency [4] | Potency [5] | Potency [7] | outcome [8] | Potency [18] | Potency [9] | outcome [10] | outcome [11] | Potency [12] | Potency [13] | Potency [14] | Potency [15] | Potency [16]

CCOC(=O)Nc1ccc(NCc2ccc(F)cc2)nc1N
inactive: Potency [1] | Potency [2] | Potency [3] | Potency [5] | Potency [19] | Potency [6] | Potency [7] | outcome [8] | Potency [18] | Potency [9] | outcome [10] | Potency [12] | activity change, positive = activation [20] -17.8% [at 42.5 µM] | Potency [14] | Potency [15] | Potency [16] | Potency [17]

CC(C)(O)C#CC(C)(C)O
inactive: Potency [1] | Potency [2] | Potency [3] | Potency [5] | Potency [19] | Potency [6] | Potency [7] | outcome [8] | Potency [18] | Potency [9] | Potency [12] | Potency [13] | activity change, positive = activation [20] 4.8% | Potency [14] | Potency [15] | Potency [16] | Potency [17]

Cc1[nH]c(=O)c(C#N)cc1-c1ccc2nccn2c1
inactive: Potency [1] | Potency [2] | Potency [3] | Potency [4] | Potency [5] | Potency [6] | Potency [18] | Potency [9] | outcome [10] | outcome [11] | Potency [12] | Potency [14] | Potency [15] | Potency [16] | Potency [17]

C[C@@H]1CCN(C(=O)[C@H](CCCN=C(N)N)NS(=O)(=O)c2cccc3c2NC[C@H](C)C3)[C@@H](C(=O)O)C1
inactive: Potency [1] | Potency [2] | Potency [3] | Potency [5] | Potency [19] | Potency [6] | Potency [7] | outcome [8] | Potency [18] | Potency [9] | outcome [10] | outcome [11] | Potency [12] | Potency [13] | Potency [14] | Potency [15] | Potency [16] | Potency [17]

Cc1cc(O)cc2c1O[C@](C)(CCC[C@H](C)CCC[C@H](C)CCCC(C)C)CC2
inactive: Potency [1] | Potency [2] | Potency [3] | Potency [5] | Potency [19] | Potency [6] | Potency [7] | outcome [8] | Potency [18] | Potency [9] | outcome [11] | Potency [12] | Potency [13] | activity change, positive = activation [20] 6.7% [at 42.5 µM] | Potency [14] | Potency [15] | Potency [16] | Potency [17]
